# Key:
# [1] = target: T1, Testis-specific serine/threonine-protein kinase 1 (Homo sapiens) (UniProt Q9BXA7); conditions: at 1 µM
# T1 sequence (whole entry): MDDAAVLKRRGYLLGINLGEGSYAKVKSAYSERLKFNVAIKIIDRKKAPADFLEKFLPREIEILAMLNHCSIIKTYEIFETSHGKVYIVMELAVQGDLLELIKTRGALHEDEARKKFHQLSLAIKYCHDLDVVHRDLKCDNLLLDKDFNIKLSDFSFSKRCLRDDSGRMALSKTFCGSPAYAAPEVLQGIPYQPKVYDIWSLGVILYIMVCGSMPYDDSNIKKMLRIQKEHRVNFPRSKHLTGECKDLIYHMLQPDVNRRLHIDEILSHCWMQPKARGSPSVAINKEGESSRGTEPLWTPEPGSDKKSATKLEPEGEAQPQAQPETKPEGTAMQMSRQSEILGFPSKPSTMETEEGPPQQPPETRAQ
# [2] = target: T1, Testis-specific serine/threonine-protein kinase 1 (Homo sapiens); conditions: at 10 µM
# [3] = target: T2, Testis-specific serine/threonine-protein kinase 2 (Homo sapiens) (UniProt Q96PF2); conditions: at 10 µM
# T2 sequence (whole entry): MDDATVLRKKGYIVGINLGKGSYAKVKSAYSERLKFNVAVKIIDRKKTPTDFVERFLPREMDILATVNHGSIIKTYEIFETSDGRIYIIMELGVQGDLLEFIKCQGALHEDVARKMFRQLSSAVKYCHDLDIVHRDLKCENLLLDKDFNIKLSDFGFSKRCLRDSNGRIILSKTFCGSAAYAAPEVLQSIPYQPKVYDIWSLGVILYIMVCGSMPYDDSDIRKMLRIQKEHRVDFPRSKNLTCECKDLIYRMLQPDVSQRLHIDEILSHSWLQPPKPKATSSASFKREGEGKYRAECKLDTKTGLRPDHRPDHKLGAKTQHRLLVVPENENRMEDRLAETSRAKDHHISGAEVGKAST
# [4] = target: T3, Tyrosine-protein kinase Tec (Homo sapiens) (UniProt P42680); conditions: at 1 µM
# T3 sequence (whole entry): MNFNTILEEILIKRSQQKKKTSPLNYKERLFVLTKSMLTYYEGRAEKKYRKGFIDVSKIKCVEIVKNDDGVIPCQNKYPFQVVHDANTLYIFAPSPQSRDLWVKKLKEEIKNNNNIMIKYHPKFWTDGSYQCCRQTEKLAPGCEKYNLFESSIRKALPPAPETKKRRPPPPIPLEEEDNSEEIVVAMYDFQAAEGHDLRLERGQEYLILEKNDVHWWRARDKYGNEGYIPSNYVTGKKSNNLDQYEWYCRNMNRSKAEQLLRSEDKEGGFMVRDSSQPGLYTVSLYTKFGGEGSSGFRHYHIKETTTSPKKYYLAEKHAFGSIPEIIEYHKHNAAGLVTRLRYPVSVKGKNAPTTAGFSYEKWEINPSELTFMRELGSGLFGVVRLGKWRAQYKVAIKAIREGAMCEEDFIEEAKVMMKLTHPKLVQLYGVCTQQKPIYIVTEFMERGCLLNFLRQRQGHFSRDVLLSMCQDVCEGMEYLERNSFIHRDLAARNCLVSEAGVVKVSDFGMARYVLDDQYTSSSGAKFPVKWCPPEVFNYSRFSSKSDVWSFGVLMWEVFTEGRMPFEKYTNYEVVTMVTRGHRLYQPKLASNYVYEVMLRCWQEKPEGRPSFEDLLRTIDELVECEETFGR
# [5] = target: T3, Tyrosine-protein kinase Tec (Homo sapiens); conditions: at 10 µM
# [6] = target: Angiopoietin-1 receptor (Homo sapiens) (UniProt Q02763); conditions: at 1 µM
# [7] = target: Angiopoietin-1 receptor (Homo sapiens) (UniProt Q02763); conditions: at 10 µM
# [8] = target: High affinity nerve growth factor receptor (Homo sapiens) (UniProt P04629); conditions: at 1 µM
# [9] = target: High affinity nerve growth factor receptor (Homo sapiens) (UniProt P04629); conditions: at 10 µM
# [10] = target: BDNF/NT-3 growth factors receptor (Homo sapiens) (UniProt Q16620); conditions: at 1 µM
# [11] = target: BDNF/NT-3 growth factors receptor (Homo sapiens) (UniProt Q16620); conditions: at 10 µM
# [12] = target: T4, Tyrosine-protein kinase TXK (Homo sapiens) (UniProt P42681); conditions: at 1 µM
# T4 sequence (whole entry): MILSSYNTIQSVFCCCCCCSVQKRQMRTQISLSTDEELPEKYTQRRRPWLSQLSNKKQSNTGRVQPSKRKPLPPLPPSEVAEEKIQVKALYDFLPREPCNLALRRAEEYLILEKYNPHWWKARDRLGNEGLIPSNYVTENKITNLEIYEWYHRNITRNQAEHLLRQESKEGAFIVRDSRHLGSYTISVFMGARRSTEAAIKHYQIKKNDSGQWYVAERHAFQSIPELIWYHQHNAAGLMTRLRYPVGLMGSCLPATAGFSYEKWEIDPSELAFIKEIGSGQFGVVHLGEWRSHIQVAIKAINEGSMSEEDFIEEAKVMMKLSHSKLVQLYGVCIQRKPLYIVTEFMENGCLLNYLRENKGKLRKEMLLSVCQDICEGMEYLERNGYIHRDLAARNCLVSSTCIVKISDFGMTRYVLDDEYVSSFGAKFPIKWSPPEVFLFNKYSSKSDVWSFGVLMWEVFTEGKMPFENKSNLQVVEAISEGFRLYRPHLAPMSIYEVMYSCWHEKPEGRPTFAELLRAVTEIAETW
# [13] = target: T4, Tyrosine-protein kinase TXK (Homo sapiens); conditions: at 10 µM
# [14] = target: T5, Serine/threonine-protein kinase ULK2 (Homo sapiens) (UniProt Q8IYT8); conditions: at 1 µM
# T5 sequence (whole entry): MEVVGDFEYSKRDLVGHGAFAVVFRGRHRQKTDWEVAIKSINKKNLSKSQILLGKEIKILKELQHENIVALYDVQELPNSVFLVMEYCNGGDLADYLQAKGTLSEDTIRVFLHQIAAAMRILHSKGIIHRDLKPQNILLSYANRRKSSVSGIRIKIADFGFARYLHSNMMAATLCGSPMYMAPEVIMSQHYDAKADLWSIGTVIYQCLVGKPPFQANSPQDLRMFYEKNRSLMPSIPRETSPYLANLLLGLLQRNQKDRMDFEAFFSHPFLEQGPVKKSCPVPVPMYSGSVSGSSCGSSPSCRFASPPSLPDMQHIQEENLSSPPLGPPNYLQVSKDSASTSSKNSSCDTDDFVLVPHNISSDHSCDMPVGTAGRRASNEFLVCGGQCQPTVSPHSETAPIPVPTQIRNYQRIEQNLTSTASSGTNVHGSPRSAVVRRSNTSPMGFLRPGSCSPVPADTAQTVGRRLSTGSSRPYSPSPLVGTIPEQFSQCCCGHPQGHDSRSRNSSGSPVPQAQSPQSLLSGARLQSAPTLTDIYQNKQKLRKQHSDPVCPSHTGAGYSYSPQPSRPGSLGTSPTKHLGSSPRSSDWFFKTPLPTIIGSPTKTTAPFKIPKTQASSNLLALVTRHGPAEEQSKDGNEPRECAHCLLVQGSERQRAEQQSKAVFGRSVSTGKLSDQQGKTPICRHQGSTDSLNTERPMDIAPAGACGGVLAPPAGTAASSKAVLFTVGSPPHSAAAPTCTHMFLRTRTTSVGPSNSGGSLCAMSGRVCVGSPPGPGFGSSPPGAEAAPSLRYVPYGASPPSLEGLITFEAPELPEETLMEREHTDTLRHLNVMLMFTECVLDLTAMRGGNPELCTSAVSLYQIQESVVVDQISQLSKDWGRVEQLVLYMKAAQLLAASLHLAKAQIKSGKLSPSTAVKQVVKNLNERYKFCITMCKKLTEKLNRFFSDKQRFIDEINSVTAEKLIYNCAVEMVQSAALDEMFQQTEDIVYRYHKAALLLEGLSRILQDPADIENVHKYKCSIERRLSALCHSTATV
# [15] = target: T5, Serine/threonine-protein kinase ULK2 (Homo sapiens); conditions: at 10 µM
# [16] = target: T6, Serine/threonine-protein kinase ULK3 (Homo sapiens) (UniProt Q6PHR2); conditions: at 1 µM
# T6 sequence (whole entry): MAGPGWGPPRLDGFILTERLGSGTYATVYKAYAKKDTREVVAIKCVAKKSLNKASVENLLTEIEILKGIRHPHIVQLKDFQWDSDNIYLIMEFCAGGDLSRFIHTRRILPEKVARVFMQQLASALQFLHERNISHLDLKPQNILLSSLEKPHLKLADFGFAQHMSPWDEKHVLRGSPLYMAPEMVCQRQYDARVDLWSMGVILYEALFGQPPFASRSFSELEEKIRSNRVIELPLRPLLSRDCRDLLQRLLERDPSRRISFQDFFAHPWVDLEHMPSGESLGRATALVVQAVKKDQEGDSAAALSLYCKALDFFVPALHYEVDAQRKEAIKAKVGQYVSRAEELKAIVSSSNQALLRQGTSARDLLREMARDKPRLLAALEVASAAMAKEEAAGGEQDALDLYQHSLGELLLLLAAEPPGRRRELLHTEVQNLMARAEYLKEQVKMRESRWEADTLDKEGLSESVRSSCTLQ
# [17] = target: T6, Serine/threonine-protein kinase ULK3 (Homo sapiens); conditions: at 10 µM
# [18] = target: Serine/threonine-protein kinase VRK2 (Homo sapiens) (UniProt Q86Y07); conditions: at 1 µM
# [19] = target: Serine/threonine-protein kinase VRK2 (Homo sapiens) (UniProt Q86Y07); conditions: at 10 µM
# [20] = target: Serine/threonine-protein kinase WNK2 (Homo sapiens) (UniProt Q9Y3S1); conditions: at 1 µM;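 note: residual WNK2 kinase activity expressed as percent of uninhibited control, assayed in MOPS buffer at pH 7.0 containing EDTA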
# Sequence of Serine/threonine-protein kinase WNK2 (Homo sapiens) (Q9Y3S1 whole entry): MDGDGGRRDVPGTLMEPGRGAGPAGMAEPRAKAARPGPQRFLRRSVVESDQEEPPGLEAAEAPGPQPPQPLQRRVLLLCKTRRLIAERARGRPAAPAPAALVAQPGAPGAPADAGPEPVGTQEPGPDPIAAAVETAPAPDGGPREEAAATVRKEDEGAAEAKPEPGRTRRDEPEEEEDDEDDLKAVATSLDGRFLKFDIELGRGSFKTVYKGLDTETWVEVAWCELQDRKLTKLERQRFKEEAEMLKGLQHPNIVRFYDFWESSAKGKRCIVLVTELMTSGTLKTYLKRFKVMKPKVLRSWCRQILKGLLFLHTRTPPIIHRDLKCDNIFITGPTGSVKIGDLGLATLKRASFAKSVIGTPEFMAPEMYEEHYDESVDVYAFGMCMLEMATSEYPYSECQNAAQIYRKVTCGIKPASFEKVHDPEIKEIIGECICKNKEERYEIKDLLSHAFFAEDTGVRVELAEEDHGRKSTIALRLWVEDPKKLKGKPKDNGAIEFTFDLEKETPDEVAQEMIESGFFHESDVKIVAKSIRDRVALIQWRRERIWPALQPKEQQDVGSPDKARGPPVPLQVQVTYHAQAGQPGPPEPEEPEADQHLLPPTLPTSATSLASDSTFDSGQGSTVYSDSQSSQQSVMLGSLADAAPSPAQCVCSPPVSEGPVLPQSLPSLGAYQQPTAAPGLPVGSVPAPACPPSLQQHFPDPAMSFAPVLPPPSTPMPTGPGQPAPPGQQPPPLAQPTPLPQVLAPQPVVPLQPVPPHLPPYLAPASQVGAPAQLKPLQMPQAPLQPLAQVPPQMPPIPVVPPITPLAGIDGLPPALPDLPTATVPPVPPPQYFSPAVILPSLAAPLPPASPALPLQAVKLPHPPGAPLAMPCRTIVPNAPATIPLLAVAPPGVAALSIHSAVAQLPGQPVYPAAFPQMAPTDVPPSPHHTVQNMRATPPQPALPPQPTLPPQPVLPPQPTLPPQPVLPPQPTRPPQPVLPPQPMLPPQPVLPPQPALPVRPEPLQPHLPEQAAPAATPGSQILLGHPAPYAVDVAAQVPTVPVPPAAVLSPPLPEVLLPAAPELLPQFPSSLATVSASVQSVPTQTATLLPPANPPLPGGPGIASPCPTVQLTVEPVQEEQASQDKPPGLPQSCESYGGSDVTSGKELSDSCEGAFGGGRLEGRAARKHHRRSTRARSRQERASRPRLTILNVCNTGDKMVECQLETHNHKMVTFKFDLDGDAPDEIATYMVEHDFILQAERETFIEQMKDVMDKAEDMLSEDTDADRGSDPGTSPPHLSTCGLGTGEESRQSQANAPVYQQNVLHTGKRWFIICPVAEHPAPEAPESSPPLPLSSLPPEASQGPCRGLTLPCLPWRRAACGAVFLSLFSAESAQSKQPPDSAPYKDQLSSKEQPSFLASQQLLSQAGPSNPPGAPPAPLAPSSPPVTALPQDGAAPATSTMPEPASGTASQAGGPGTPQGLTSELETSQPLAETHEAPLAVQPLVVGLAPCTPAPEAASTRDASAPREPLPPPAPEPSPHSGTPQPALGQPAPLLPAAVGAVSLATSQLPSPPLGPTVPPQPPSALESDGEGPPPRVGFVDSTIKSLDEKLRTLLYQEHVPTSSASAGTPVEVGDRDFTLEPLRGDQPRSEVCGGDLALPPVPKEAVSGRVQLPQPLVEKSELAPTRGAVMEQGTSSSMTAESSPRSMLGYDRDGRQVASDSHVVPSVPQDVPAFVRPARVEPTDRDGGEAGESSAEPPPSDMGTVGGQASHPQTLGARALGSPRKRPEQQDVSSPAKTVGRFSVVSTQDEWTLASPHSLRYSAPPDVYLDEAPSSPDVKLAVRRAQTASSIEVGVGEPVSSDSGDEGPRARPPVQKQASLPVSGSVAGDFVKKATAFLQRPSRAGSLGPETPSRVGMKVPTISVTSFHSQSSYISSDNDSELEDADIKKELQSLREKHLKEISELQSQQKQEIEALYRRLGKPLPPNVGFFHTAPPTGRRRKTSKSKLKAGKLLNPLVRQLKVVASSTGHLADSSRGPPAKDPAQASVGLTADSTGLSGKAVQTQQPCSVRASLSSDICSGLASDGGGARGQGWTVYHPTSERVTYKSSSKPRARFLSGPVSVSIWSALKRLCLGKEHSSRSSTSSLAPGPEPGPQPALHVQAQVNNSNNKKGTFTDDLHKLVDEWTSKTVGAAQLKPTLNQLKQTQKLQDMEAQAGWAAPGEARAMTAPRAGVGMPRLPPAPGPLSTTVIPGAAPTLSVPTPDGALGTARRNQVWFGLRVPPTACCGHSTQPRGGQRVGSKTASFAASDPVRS
# Sequence of High affinity nerve growth factor receptor (Homo sapiens) (P04629 33-796 limits assumed): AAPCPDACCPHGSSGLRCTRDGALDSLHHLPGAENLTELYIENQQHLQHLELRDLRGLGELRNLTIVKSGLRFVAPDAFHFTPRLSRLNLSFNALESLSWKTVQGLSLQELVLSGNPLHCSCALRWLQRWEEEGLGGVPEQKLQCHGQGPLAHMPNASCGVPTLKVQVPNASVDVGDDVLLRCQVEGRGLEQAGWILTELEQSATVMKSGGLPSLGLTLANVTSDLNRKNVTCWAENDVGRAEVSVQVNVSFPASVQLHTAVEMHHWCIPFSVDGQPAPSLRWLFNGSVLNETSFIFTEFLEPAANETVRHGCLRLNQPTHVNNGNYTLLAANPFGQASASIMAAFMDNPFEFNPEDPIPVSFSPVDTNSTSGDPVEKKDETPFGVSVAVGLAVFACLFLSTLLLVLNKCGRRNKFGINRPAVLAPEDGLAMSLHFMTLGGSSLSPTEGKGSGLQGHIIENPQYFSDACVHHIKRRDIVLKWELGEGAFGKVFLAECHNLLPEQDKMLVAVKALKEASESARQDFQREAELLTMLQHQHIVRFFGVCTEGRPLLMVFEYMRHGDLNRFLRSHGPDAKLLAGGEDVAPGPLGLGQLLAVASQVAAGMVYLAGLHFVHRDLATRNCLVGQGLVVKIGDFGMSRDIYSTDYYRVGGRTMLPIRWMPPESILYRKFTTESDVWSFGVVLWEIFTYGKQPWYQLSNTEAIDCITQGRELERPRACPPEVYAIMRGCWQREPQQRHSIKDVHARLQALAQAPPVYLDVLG
# Sequence of BDNF/NT-3 growth factors receptor (Homo sapiens) (Q16620 32-822 limits assumed): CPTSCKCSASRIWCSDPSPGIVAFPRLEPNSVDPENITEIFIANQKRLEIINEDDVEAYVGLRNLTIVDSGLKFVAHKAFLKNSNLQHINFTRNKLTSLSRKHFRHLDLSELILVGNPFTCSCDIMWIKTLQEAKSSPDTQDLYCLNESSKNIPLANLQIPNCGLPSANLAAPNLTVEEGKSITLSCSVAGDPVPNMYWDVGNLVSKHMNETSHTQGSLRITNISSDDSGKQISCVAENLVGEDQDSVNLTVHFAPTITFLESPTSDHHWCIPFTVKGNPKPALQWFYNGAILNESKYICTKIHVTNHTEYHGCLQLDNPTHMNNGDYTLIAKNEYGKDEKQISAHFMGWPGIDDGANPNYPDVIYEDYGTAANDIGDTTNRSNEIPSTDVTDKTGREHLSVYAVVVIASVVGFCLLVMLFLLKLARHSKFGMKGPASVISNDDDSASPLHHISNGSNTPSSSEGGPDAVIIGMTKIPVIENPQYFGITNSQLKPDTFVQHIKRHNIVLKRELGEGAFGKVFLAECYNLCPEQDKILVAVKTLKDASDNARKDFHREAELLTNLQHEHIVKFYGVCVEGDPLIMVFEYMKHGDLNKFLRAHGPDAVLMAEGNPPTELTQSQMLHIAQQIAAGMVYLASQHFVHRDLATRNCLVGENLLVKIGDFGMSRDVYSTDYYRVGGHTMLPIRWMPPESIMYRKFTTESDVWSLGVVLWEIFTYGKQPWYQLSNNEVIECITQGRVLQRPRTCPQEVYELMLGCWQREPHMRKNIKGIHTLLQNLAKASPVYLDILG
# Sequence of Serine/threonine-protein kinase VRK2 (Homo sapiens) (Q86Y07 whole entry): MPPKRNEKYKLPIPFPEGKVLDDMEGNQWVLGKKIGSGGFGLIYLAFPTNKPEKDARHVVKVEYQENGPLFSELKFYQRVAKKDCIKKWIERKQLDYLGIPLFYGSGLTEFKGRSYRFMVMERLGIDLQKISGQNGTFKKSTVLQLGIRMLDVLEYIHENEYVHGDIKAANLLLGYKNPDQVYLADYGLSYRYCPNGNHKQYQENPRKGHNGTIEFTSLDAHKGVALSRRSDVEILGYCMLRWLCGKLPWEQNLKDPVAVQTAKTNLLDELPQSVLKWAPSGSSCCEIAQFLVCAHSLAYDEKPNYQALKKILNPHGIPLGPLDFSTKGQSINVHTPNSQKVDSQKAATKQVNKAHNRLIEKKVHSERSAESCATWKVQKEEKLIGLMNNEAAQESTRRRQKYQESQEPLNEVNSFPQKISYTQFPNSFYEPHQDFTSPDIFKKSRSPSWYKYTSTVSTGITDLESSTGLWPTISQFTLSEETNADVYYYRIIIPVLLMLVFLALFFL
SMILES,residual activity [1] [%],residual activity [2] [%],residual activity [3] [%],residual activity [4] [%],residual activity [5] [%],residual activity [6] [%],residual activity [7] [%],residual activity [8] [%],residual activity [9] [%],residual activity [10] [%],residual activity [11] [%],residual activity [12] [%],residual activity [13] [%],residual activity [14] [%],residual activity [15] [%],residual activity [16] [%],residual activity [17] [%],residual activity [18],residual activity [19] [%],residual activity [20]
CNc1cc2c(Nc3cccc(Br)c3)ncnc2cn1,93,90,103,96,52,90,89,69,53,64,21,98,64,103,95,103,70,99% (inactive),91,105% (inactive)
COc1cc2ncnc(Nc3ccc(NC(=O)c4ccccc4)cc3)c2cc1OC,109,92,96,97,82,–,65,73,20,54,21,95,82,108,104,99,69,110% (inactive),55,52% (inactive)
Cc1nc2cc3nc(-c4cccs4)cnc3cc2n1C,102,85,93,83,101,81,61,72,27,69,45,108,75,108,107,106,85,111% (inactive),84,117% (inactive)
CCN(CC)C(=O)c1ccc(Nc2nc(OCC3CCCCC3)c3nc[nH]c3n2)cc1,14,2,14,24,2,–,8,8,0,36,2,49,5,80,35,36,8,–,–,96% (inactive)
Cc1cncc2cccc(S(=O)(=O)N3CCCN(C(=O)CN)C[C@H]3C)c12,95,79,94,100,77,78,40,64,-1,–,–,100,91,93,47,97,59,94% (inactive),66,–
N#CCCc1ccc2c(c1)-c1[nH]c3ccc([N+](=O)[O-])cc3c1CC(=O)N2,39,21,–,–,29,–,–,54,23,71,65,26,9,47,21,33,6,–,–,–
Oc1ccc(Nc2nc(-c3ccc(Cl)cc3)cs2)cc1,110,87,105,100,78,113,131,108,64,74,78,97,79,118,105,96,102,98% (inactive),102,117% (inactive)
Cc1cc2ncc(-c3ccccc3)nc2cc1C,101,97,91,90,71,98,89,106,81,94,53,90,84,104,88,107,96,105% (inactive),96,99% (inactive)
O=C1Nc2ccccc2/C1=C1/Nc2ccccc2/C1=N\OCCC(O)CO (stereo not drawn),75,69,–,47,8,–,–,-1,0,-2,0,31,3,98,74,27,5,69% (inactive),26,71% (inactive)

# — ChEMBL document CHEMBL2218924, “A broad activity screen in support of a chemogenomic map for kinase signalling research and drug discovery” (Biochem J, 2013)
